Test results taken from PubChem BioAssay (NCATS).
“And” between values parts separate entries of the source, which are not always exact repeats. Identical values can stand only once. Results filed as inconclusive are left out. The source made the active and inactive calls. Unless noted, calls come from the whole dose curve; as a rule, active = well fitted curve in the direction sought with a large enough effect; inconclusive = small, poorly fitted or top-dose-only effect, or another doubt; inactive = no such curve, though single readings can be large; an effect the other way counts as inactive or inconclusive.

Experiments:
[1] = Cell Viability - SH-SY5Y (AID 544); conditions: SH-SY5Y neuroblastoma cell viability; viability change, negative = cytotoxic: at 92.2 µM (top of the series);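 note: cells exposed to compound for 40 hours; 0% = DMSO alone and -100% = 100 µM tamoxifen; nearly all actives have a fitted effect of over 55% in size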
Outline: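 Cells were plated at 1500 per well and allowed 5 hr at 37 °C. Compounds were added across a concentration range and incubated 40 hr at 37 °C. CellTiter-Glo was added for 20 min at room temperature before luminescence reading.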

[2] = Cellular Toxicity (caspase-3) SHSY5Y (AID 657)
Outline: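 Luminescent Caspase-Glo 3/7 read-out, 1 hr room temperature, follows 16 hours of compound treatment of SH-SY5Y cells at 37 °C. Normalization: DMSO basal, 10 uM staurosporine as 100%; AC50 values from Hill-equation concentration-response fits.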

[3] = Cell Viability - LYMP2-001 (AID 921); note: nearly all actives have a fitted effect of over 70% in size; note: potency is the fitted concentration of half-maximal effect
Outline: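 Cellular ATP loss read by luciferase luminescence after 24 h compound exposure at 37 C in complete medium. LYMP2-001 lymphoblastoid cells, 2500/well; qHTS concentration-response data fitted with Hill equation for AC50.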

[4] = MultiTox-Fluor Cytotoxicity Assay - LYMP1-003 - Live Cells (AID 962);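 note: 0% = DMSO only and full loss = 92 µM tetraoctylammonium bromide; cytotoxic hits lower the live-cell protease signal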
Outline: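 Acute cytotoxicity is scored as a drop in live-cell protease activity in human lymphoblastoid LYMP1-003 cells after 16 hr compound exposure at 37 C. AC50 values come from Hill-equation modelling of concentration-response data.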

[5] = Cell Viability - LYMP2-004 (AID 966); note: nearly all actives have a fitted effect of over 65% in size; note: potency is the fitted concentration of half-maximal effect
Outline: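 qHTS cytotoxicity: human lymphoblastoid line, 24 hr compound treatment, 37 C, complete medium. Viability read as cellular ATP via luciferase luminescence; tetraoctylammonium bromide served as positive control.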

[6] = Cell Viability - LYMP2-013 (AID 970); note: nearly all actives have a fitted effect of over 55% in size; note: potency is the fitted concentration of half-maximal effect
Outline: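 Cytotoxicity is scored as a concentration-dependent drop in intracellular ATP in human lymphoblastoid cells after 24 hr compound exposure at 37 C. ATP is quantified by luciferase luminescence, and AC50 values come from Hill-equation modeling.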

[7] = Cell Viability - LYMP2-007 (AID 979);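 note: cells exposed to compound for 24 h before reading; nearly all actives have a fitted effect of over 60% in size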; note: potency is the fitted concentration of half-maximal effect
Outline: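 Cells are seeded at 2500 per well and rested 5 hr. Compounds are then added over a concentration series for 24 hr at 37 C. CellTiter-Glo is added for 30 min at room temperature before luminescence reading.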

[8] = Cell Viability - LYMP2-012 (AID 982);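 note: cellular ATP by luciferase luminescence where a drop means cytotoxicity; cells exposed to compound for one day before reading; nearly all actives have a fitted effect of over 55% in size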; note: potency is the fitted concentration of half-maximal effect
[9] = Cell Viability - LYMP2-018 (AID 985); note: nearly all actives have a fitted effect of over 50% in size; note: potency is the fitted concentration of half-maximal effect
Outline: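 Seed 2500 lymphoblastoid cells per well, incubate 5 hr at 37 C, add compound and incubate 24 hr at 37 C, add CellTiter-Glo, wait 30 min at room temperature, then read luminescence.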

[10] = Cell Viability - LYMP1-002 - Assay at 40 hr (AID 994);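 note: 0% = DMSO only and full inhibition = 92 µM tetraoctylammonium bromide; nearly all actives have a fitted effect of over 60% in size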
Outline: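 Cells are plated at 2500 per well and rested 5 hr at 37 C. Compounds are added and incubated 40 hr at 37 C. CellTiter-Glo reagent is added for 30 min at room temperature before luminescence is read.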

[11] = qHTS assay for small molecule antagonists of retinoid X receptor alpha signaling (AID 588546; active = well fitted inhibition curve with a large enough effect in the signal ratio, with a control signal flat, not every such curve was filed as active; the % refers to the signal ratio;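 note: cells stimulated with 9-cis-retinoic acid as agonist; % is set by controls: 0 for no effect and ±100 for the full control effect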); conditions: HEK293T RXRa-UAS-bla, beta-lactamase ratio, antagonist mode; measured here: W530 green channel, cytotoxicity proxy
Outline: (§1)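 Beta-lactamase reporter inhibition, read as CCF4 fluorescence ratio (ex 405, em 460/530 nm) after 2 h at RT. HEK293T UAS-bla cells, 2500/well, were stimulated with 9-cis-RA at 500 or 100 nM final alongside test compound for 18 h at 37 C.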

[12] = biological target: Retinoic acid receptor RXR-alpha (Homo sapiens) (UniProt P19793); assay: as above; conditions: HEK293T RXRa-UAS-bla, beta-lactamase ratio, antagonist mode
Outline: as §1

[13] = qHTS assay for small molecule agonists of the antioxidant response element (ARE) signaling pathway measured by Nrf2-dependant transcriptional activity (AID 720636; active = well fitted curve in the direction sought with a large enough effect in the repeat runs; an effect the other way counts as inactive or inconclusive; note: % of control where 0% means no effect)
Outline: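 Nrf2-dependent transcription read as ONE-Glo luciferase signal from ARE-luc HepG2 reporter cells after 16 hr compound treatment at 37 C, 5% CO2, in assay medium with 1% dialyzed FBS.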

[14] = qHTS assay for small molecule antagonists of the retinoid-related orphan receptor gamma (ROR-gamma) signaling pathway - cell viability counter screen (AID 720652; active = well fitted curve in the direction sought with a large enough effect in the repeat runs; an effect the other way counts as inactive or inconclusive;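 note: CHO reporter cells with doxycycline-induced ROR-gamma expression; compound exposure lasted 16 hr before ATP read; % is set by controls: 0 for no effect and ±100 for the full control effect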)
Outline: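 Steps: seed CHO cells bearing TET-inducible ROR and ROR response element-luciferase; rest 5 hr at 37 C; add compound, then doxycycline; incubate 16 hr; add CellTiter-Glo and read luminescence as ATP-based viability.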

[15] = Cell Viability - H-4-II-E (AID 543);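 note: cells exposed to compound for 40 hours; % is set by controls: 0 for no effect and ±100 for the full control effect; nearly all actives have a fitted effect of over 35% in size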
Outline: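 Cells seeded at 1500 per well and rested 5 hr; compounds added; 40 hr incubation at 37 °C; CellTiter-Glo added, 20 min at room temperature; luminescence read. Hill-equation fits gave AC50.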

[16] = Cell Viability - LYMP2-005 (AID 967);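 note: plate controls were DMSO only for no effect and 92 µM tetraoctylammonium bromide control for full effect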
Outline: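 LYMP2-005 human lymphoblastoid cells (2500/well) were treated with compounds for 24 h at 37 C. Intracellular ATP was then measured by CellTiter-Glo luminescence after 30 min at room temperature. AC50 values came from Hill-equation fits of qHTS concentration-response data.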

[17] = Cell Viability - LYMP2-025 (AID 976);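 note: plate controls were DMSO only for no effect and tetraoctylammonium bromide control for full effect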
Outline: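 Acute cytotoxicity is scored as a concentration-dependent fall in intracellular ATP, measured by luciferase luminescence, in human lymphoblastoid LYMP2-025 cells exposed to compound for 24 hours at 37 C. AC50 values come from standard Hill fits.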

[18] = Cell Viability - LYMP2-026 (AID 989); note: % is set by controls: 0 for no effect and ±100 for the full control effect; nearly all actives have a fitted effect of over 50% in size
Outline: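 Cells are seeded at 2500 per well and held 5 hr at 37 C. Compounds are added in concentration series for 24 hr, then CellTiter-Glo reagent is applied and luminescence read.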

[19] = qHTS assay for small molecule agonists of retinoid X receptor alpha signaling (AID 588544; calls by dose curve); conditions: HEK293T RXRa-UAS-bla, beta-lactamase reporter, 18 h; 530 nm emission
[20] = biological target: Retinoic acid receptor RXR-alpha (Homo sapiens) (UniProt P19793); assay: as above

Chain of Retinoic acid receptor RXR-alpha (Homo sapiens) (P19793 whole entry, looked up): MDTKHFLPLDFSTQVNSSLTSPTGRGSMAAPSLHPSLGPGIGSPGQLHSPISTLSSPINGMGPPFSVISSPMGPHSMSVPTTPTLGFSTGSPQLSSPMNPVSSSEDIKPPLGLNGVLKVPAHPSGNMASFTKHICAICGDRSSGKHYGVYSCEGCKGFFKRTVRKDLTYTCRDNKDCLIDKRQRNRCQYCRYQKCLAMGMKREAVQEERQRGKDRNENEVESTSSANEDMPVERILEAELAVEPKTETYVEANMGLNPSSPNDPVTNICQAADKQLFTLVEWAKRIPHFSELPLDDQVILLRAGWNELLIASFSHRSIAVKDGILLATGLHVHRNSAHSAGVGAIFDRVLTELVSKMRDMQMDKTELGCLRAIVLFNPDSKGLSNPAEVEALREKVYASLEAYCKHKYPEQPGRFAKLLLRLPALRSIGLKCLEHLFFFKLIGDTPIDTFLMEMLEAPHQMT

OC[P+](CO)(CO)CO
active: Potency [3] 15.8 µM | Potency [5] 20 µM | Potency [6] 31.6 µM | Potency [7] 15.8 µM | Potency [8] 15.8 µM | Potency [9] 7.94 µM
inactive: Potency [1] | outcome [2] | outcome [4] | Potency [10] | max response [12] -5.42% and -52.4% | Potency [13] | Potency [14]
5.58% and 5.35%: max response [11]

CN(C)c1ccccc1
5.14%: max response [11]
inactive: Potency [15] | Potency [1] | outcome [2] | Potency [3] | outcome [4] | Potency [5] | Potency [16] | Potency [6] | Potency [17] | Potency [7] | Potency [8] | Potency [9] | Potency [18] | Potency [10] | outcome [20] | max response [12] 5.23% | Potency [13] | Potency [14]
-3.38%: max response [19]

O=[N+]([O-])c1ccccc1O
-5.99%: max response [11]
-4.21%: max response [19]
inactive: Potency [15] | Potency [1] | outcome [2] | Potency [3] | outcome [4] | Potency [5] | Potency [16] | Potency [6] | Potency [17] | Potency [7] | Potency [8] | Potency [9] | Potency [18] | Potency [10] | outcome [20] | max response [12] -20.2% | Potency [13] | Potency [14]

C=CC=O
inactive: Potency [15] | outcome [2] | Potency [3] | outcome [4] | Potency [5] | Potency [16] | Potency [6] | Potency [17] | Potency [7] | Potency [8] | Potency [9] | Potency [18] | Potency [10] | outcome [20] | Potency [13] | Potency [14]
active: viability change, negative = cytotoxic [1] -91.6%
-0.594%: max response [19]

CC(C)(Cl)Cl
-1.69%: max response [11]
inactive: Potency [15] | Potency [1] | outcome [2] | outcome [4] | Potency [5] | Potency [16] | Potency [6] | Potency [17] | Potency [7] | Potency [8] | Potency [9] | Potency [18] | Potency [10] | outcome [20] | max response [12] 3.57% | Potency [13] | Potency [14]
-10.7%: max response [19]

Clc1ccc(C(Cl)(Cl)Cl)c(Cl)c1
inactive: Potency [15] | Potency [1] | outcome [2] | Potency [3] | outcome [4] | Potency [5] | Potency [16] | Potency [6] | Potency [17] | Potency [7] | Potency [8] | Potency [9] | Potency [18] | Potency [10] | outcome [20] | max response [12] 8.02% | Potency [13] | Potency [14]
-9.41%: max response [11]
-5.84%: max response [19]

Clc1ccc(Cl)c(Cl)c1
-7.44% and -24%: max response [19]
inactive: Potency [15] | Potency [1] | outcome [2] | Potency [3] | outcome [4] | Potency [5] | Potency [16] | Potency [6] | Potency [17] | Potency [7] | Potency [8] | Potency [9] | Potency [18] | Potency [10] | outcome [20] | max response [12] 7.63% and -21.3% | Potency [13] | Potency [14]
10.3% and -7.29%: max response [11]

C=C(C)CCl
inactive: Potency [15] | Potency [1] | outcome [2] | Potency [3] | outcome [4] | Potency [5] | Potency [16] | Potency [6] | Potency [17] | Potency [7] | Potency [8] | Potency [9] | Potency [18] | Potency [10] | outcome [20] | max response [12] 1.96% | Potency [13] | Potency [14]
-6%: max response [19]
-2.4%: max response [11]

CCC(Cl)[N+](=O)[O-] (stereo not given)
-9.88%: max response [11]
inactive: Potency [15] | Potency [1] | outcome [2] | Potency [3] | outcome [4] | Potency [5] | Potency [16] | Potency [6] | Potency [17] | Potency [7] | Potency [8] | Potency [9] | Potency [18] | Potency [10] | outcome [20] | max response [12] -10.3% | Potency [13] | Potency [14]
-8.6%: max response [19]

OCCBr
1.51%: max response [19]
inactive: Potency [15] | Potency [1] | outcome [2] | Potency [3] | outcome [4] | Potency [5] | Potency [16] | Potency [6] | Potency [17] | Potency [7] | Potency [8] | Potency [9] | Potency [18] | Potency [10] | outcome [20] | max response [12] 2.44% | Potency [13] | Potency [14]
8.33%: max response [11]

Nc1cc(Cl)cc(Cl)c1
-17%: max response [19]
inactive: Potency [15] | Potency [1] | outcome [2] | Potency [3] | outcome [4] | Potency [5] | Potency [16] | Potency [6] | Potency [17] | Potency [7] | Potency [8] | Potency [9] | Potency [18] | Potency [10] | outcome [20] | max response [12] 0.872% | Potency [13] | Potency [14]
-5.15%: max response [11]

NC1CCC(CC2CCC(N)CC2)CC1 (stereo not given)
8.4%: max response [19]
inactive: Potency [15] | Potency [1] | outcome [2] | outcome [4] | Potency [5] | Potency [16] | Potency [6] | Potency [17] | Potency [7] | Potency [8] | Potency [9] | Potency [18] | Potency [10] | outcome [20] | max response [12] -0.208% and 1.62% | Potency [13] | Potency [14]
2.2% and -10.5%: max response [11]

CCOP(=O)(OCC)OCC
inactive: Potency [15] | Potency [1] | outcome [2] | Potency [3] | outcome [4] | Potency [5] | Potency [16] | Potency [6] | Potency [17] | Potency [7] | Potency [8] | Potency [9] | Potency [18] | Potency [10] | outcome [20] | max response [12] 10.3% and -4.1% | Potency [13] | Potency [14]
-8.04% and -7.35%: max response [19]
9.41% and -13.4%: max response [11]

ClCC(Cl)CCl
-14.4% and -17.5%: max response [19]
inactive: Potency [15] | Potency [1] | outcome [2] | Potency [3] | outcome [4] | Potency [5] | Potency [16] | Potency [6] | Potency [17] | Potency [7] | Potency [8] | Potency [9] | Potency [18] | Potency [10] | outcome [20] | max response [12] 11.2% and -5.45% | Potency [13] | Potency [14]
0.286% and -10.8%: max response [11]

Oc1cc(Cl)ccc1Cl
inactive: Potency [15] | Potency [1] | outcome [2] | Potency [3] | outcome [4] | Potency [5] | Potency [16] | Potency [6] | Potency [17] | Potency [7] | Potency [8] | Potency [9] | Potency [18] | Potency [10] | outcome [20] | max response [12] 8.9% and 7.36% | Potency [13] | Potency [14]
-10.2% and -8.32%: max response [19]
-4.84% and -5.75%: max response [11]
